According to PubChem BioAssay:
Active and inactive are the calls of the source.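 How the source made its calls, unless noted: active means inhibition at or above 50% at 10 µM; inactive means inhibition below 50%.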

Experiments:
[1] = inhibitors of TNFa-induced NFkB p65 translocation, primary screen, imaging, HUVEC, MLSMR starter and 10KST1 sets (AID 438;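 active means inhibition above 20% together with a positive visual image hit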;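 further: compound added about 3h40 before a 20 min TNFalpha stimulation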;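 on inhibition: signal is the nuclear over cytoplasmic p65 intensity ratio per well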); settings: HUVEC TNFa-induced p65 nuclear translocation; cell count: measured here: nuclei count (cytotoxicity indicator), at 2.08 µM; inhibition: at 2 µM, stronger effect = higher value, 0% TNFa-plus-vehicle, 100% no-TNFa wells
[2] = reduction of polyQ htt aggregates in cells – imaging, exon1htt(103Q)mCFP cells, high-content imaging, primary screen (AID 483;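 active means visual image review flags a hit and inhibition of aggregation exceeds 20%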;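 further: compound exposure lasted 3 days before fixation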;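 on nuclei count: percent of the per-plate median nuclei count of sample wells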); settings: exon1htt(103Q)mCFP cell line, aggregate imaging, at 2 µM; inhibition of aggregation: stronger effect = higher value; nuclei count: measured here: cell count, toxicity
[3] = endothelial E-selectin expression blockers – imaging, HUVEC, immunofluorescence, MLSMR starter and 10KST1 sets, primary screen (AID 487;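 active means visually confirmed hit in the image check and inhibition above 20%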;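 on inhibition: signal is fraction of cell area covered by stained E-selectin grains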;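 on nuclei count: 100% = median nuclei count of all wells on the same plate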); settings: HUVEC TNFalpha-induced E-selectin immunofluorescence imaging, at 2 µM; inhibition: stronger effect = higher value; nuclei count: measured here: cell number, toxicity
[4] = molecular target: Voltage-gated potassium channel subunit beta-2 (Rattus norvegicus) (UniProt P62483); experiment: inhibitors of rat Kvbeta2 reductase activity – biochemical, NADPH fluorescence, primary screen (AID 622;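 active means fluorescence slope higher than the sample average by over 3 SD, cut at about -0.22 in these data, passing the limit was not always enough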;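 further: slope of raw intensity against log time taken from 70 to 1610 s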); settings: recombinant KvBeta, 4-cyanobenzaldehyde reduction, at 10 µM, stronger effect = higher value
[5] = molecular target: Voltage-gated potassium channel subunit beta-2 (Rattus norvegicus) (UniProt P62483); experiment: enhancers of rat Kvbeta2 NADPH turnover – biochemical, NADPH fluorescence, primary screen (AID 623;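 active means NADPH fluorescence slope more negative than the mean of all samples by about 3 SD, 99.7% confidence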;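 further: fluorescence intensity change per second fitted from 20 to 320 s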); settings: Recombinant KvBeta, NADPH fluorescence decrease slope, 10 min; at 10 µM; stronger effect = lower value
[6] = molecular target: Alpha-2C adrenergic receptor (Homo sapiens) (UniProt P18825); experiment: compounds altering alpha2C-coupled GIRK flux – cell-based, HEK293 alpha2C/GIRK1/2, thallium flux, primary screen (AID 624;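 active means fluorescence slope after compound addition differing from the mean of all screened samples at 99.7% confidence, in either direction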;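 further: slope of fluorescence ratio to pre-addition baseline per second over 15 to 24 s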); settings: thallium flux BTC fluorescence, at 10 µM, actives lie on both sides
[7] = blockers of RIG-like receptor reporter activation – cell-based, Sendai virus stimulus, luciferase, 10K MLSCN set, TLR/RLR signaling modifier project, primary screen (AID 602276); settings: HEK293 RL24 IRF3 luciferase reporter, at 10 µM, stronger effect = higher value;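 further: firefly luciferase from ISG56 promoter only with Renilla not read in this screen; 0% = Sendai virus plus DMSO and 100% = medium plus DMSO without virus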
[8] = TLR3 IRF3 reporter activation blockers – cell-based, poly I:C stimulus, luciferase, 10K MLSCN set, primary screen (AID 602277;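 active means inhibition of the reporter signal at or above 50%; inactive means inhibition below 50%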); settings: HEK293-TLR3 RL24 IRF3 luciferase reporter, at 10 µM, stronger effect = higher value

Sequence of Voltage-gated potassium channel subunit beta-2 (Rattus norvegicus) (P62483 whole entry, looked up): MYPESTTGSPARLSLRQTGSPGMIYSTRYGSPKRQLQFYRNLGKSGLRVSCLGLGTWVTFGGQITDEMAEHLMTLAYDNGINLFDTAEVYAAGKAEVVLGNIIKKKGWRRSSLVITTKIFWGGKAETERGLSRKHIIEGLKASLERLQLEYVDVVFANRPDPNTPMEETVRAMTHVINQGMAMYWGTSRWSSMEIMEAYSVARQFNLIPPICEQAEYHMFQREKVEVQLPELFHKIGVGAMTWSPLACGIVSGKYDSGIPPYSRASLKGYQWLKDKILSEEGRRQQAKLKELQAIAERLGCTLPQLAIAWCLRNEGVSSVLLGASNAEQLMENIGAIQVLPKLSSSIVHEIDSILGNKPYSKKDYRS
Sequence of Alpha-2C adrenergic receptor (Homo sapiens) (P18825 whole entry, looked up): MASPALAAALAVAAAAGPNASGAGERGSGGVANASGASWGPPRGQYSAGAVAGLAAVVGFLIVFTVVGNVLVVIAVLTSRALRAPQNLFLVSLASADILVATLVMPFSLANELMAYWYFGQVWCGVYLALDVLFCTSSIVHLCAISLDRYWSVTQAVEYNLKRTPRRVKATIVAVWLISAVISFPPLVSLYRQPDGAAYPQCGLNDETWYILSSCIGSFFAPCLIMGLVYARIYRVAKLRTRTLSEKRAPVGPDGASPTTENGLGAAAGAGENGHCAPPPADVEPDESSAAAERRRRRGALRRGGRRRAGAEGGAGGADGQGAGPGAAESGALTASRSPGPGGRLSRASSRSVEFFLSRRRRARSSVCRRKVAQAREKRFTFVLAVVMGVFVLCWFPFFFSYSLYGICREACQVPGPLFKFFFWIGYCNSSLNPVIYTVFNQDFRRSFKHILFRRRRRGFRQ

SMILES	cell count [1]	inhibition [1]	inhibition of aggregation [2]	nuclei count [2] [%]	inhibition [3]	nuclei count [3] [%]	fluorescence slope [4]	NADPH fluorescence slope [5]	slope [6]	inhibition [7]	inhibition [8]
CCOC(=O)C1CCCN(c2c(Nc3ccc(C)c(C)c3)c(=O)c2=O)C1 (stereo not given)	613	9% (inactive)	2.3% (inactive)	104	-103% (inactive)	131	-0.539 (inactive)	6.2e-06 (inactive)	0.00607 (inactive)	-6.09% (inactive)	32.9% (inactive)
O=C(Nc1cccc(Cl)c1)N1CCN(Cc2ccccc2)CC1	652	1.3% (inactive)	-6.8% (inactive)	99.5	-40% (inactive)	106	-0.529 (inactive)	-3.3e-05 (inactive)	0.00631 (inactive)	-35.1% (inactive)	-81.7% (inactive)
COc1cccc(C(=O)Nc2ncc3c(n2)CC(C)CC3=O)c1 (stereo not given)	390	2.5% (inactive)	3% (inactive)	95.8	-0.5% (inactive)	88.1	-0.592 (inactive)	-5.1e-05 (inactive)	0.00534 (inactive)	-6.66% (inactive)	-7.05% (inactive)
c1ccc(CCNc2ccc3nncn3n2)cc1	593	5.8% (inactive)	-3.1% (inactive)	106	-9.2% (inactive)	121	-0.501 (inactive)	-2.4e-05 (inactive)	0.00573 (inactive)	6.01% (inactive)	12.8% (inactive)
CC1CCN(C(=O)CSc2nnc(Cc3cc(=O)[nH]c(=O)[nH]3)n2-c2ccc(Cl)cc2)CC1	713	-6.3% (inactive)	14.9% (inactive)	87.4	1.4% (inactive)	105	-0.602 (inactive)	-8.2e-06 (inactive)	0.00679 (inactive)	-3.8% (inactive)	16.5% (inactive)
